Screening results as filed in PubChem BioAssay.
The list is not random: actives were taken first. Their share in the collection is about 4%.
MazEF act: activators of E. coli MazEF toxin-antitoxin RNase | activation, % at 20 µM | P0AE70 | FAM/BHQ RNA-DNA oligo cleavage fluorescence, 5 h | 350,000 tested, 0.32% active; in the data active = activation above about 50%
Target sequence (P0AE70 whole entry, looked up): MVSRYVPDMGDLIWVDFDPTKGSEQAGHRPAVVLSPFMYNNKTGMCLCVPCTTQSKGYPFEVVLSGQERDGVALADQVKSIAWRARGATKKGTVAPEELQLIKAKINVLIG
GDH-TPI counter-1: inhibits GDH-TPI coupling enzymes, artifact for Mtb FBA screen | GDH-TPI coupled enzyme counterscreen, NADH absorbance | inhibition, % at 4.8 µM | 360,000 tested, 1.2% active | AID 588335;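 also: 0% = DMSO wells and 100% = wells lacking the enzyme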
Mtb FBA inh: Mtb fructose-bisphosphate aldolase inhibition; P9WQA3; purified M. tuberculosis FBA, fluorescence read-out; inhibition, % at 1 µM; 360,000 tested, 2.3% active; in the data active = inhibition above about 27%;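 also: 0% = vehicle and 100% = reference inhibitor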
Target sequence (P9WQA3 whole entry, looked up): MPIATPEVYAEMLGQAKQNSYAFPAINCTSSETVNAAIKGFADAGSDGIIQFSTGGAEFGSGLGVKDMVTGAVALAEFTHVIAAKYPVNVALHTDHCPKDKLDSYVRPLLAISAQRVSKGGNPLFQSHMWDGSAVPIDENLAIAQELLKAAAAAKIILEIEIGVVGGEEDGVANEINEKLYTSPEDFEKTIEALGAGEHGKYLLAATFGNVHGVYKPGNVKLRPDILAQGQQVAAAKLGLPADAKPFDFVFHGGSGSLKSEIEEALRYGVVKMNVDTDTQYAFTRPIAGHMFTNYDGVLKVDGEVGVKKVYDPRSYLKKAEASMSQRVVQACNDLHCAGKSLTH
Mtb betalactam: beta-lactam sensitization of Mtb H37Rv | M. tuberculosis H37Rv growth with meropenem, percent inhibition | AID 434955 | inhibition, % at 25 µM | 330,000 tested, 0.27% active; call rule not given here;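 also: growth measured after seven days incubation then overnight dye step; 0% = bacteria only wells and 100% = bacteria with antibiotic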
CCHFV vOTU inh: blocks the CCHF virus ovarian tumor domain protease. AID 651958. CCHFV vOTU protease, Pep-AMC fluorescence. 370,000 tested, 0.55% active. inhibition, % at 11.5 µM; also: 0% = vehicle wells with enzyme and 100% = no enzyme wells
Mtb FBA confirm: confirmation of M. tuberculosis fructose-bisphosphate aldolase inhibitors; 5,600 tested, 78% active; purified M. tuberculosis FBA, fluorescence read-out; AID 651616; inhibition, % at 1 µM; shares compounds with Mtb FBA inh; in the data active = inhibition above about 27%;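 also: 0% = vehicle wells and 100% = reference inhibitor wells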
GDH-TPI counter-2: GDH-TPI inhibition counter-screen for FBA inhibitors | 5,600 tested, 81% active | GDH-TPI coupled enzyme counterscreen, fluorescence | shares compounds with Mtb FBA inh | inhibition, % at 1 µM | AID 652141; in the data active = inhibition above about 10%
Active calls of the source: *; ? = inconclusive; / = not tested or not shown; + = active, no number. Rule as the data show it, unless noted: active = inhibition above about 30%; inactive = the rest.

SMILES	MazEF act	GDH-TPI counter-1	Mtb FBA inh	Mtb betalactam	CCHFV vOTU inh	Mtb FBA confirm	GDH-TPI counter-2
COC(=O)[C@]12CCCCC=C1N(Cc1ccc(OC)cc1)C(=O)[C@@H]2CC(=O)NCc1ccc(OC)c(OC)c1	/	/	/	/	6	/	/
COc1ccc2oc(=N)c(C(=O)NCc3ccccc3)cc2c1	14	3	14	-2	-23	/	/
COc1ccc2oc(C(=O)OCC(=O)Nc3ccccc3OC)c(C)c2c1	10	12	16	-2	/	/	/
Cc1cc(C(=O)O)c2ccccc2n1	-1	-3	3	4	0	/	/
COC(=O)N1C[C@H](OC(=O)c2ccc(-c3ccccc3)cc2)[C@H]2C[C@@H]1c1ccccc1O2	/	/	/	/	26	/	/
c1ccc2[nH]c(-c3ccncc3)nc2c1	2	3	30*	6	4	+	179*
COc1ccc2c(C)c(CC(=O)N3CCN(C(=O)C4COc5ccccc5O4)CC3)c(=O)oc2c1C (stereo not given)	12	9	78*	0	-61	162*	131*
Cc1ccc(S(=O)(=O)c2c(N)n(Cc3ccco3)c3nc4ccccc4nc23)cc1	-73	31*	82*	57	-98	39*	30*
COC(=O)[C@H](C(C)C)N1CCc2nnn(Cc3ccc(C)cc3)c2-c2cc(F)ccc2S1(=O)=O	/	/	/	/	10	/	/
CN1c2ccccc2Oc2nnc(Cl)cc21	0	7	28*	-2	-48	51*	38*
COc1ccc(-n2nc3ccc(NS(C)(=O)=O)cc3n2)cc1Cl	4	11	92*	7	-23	36*	22*
O=C(NC1CCCCC1)c1cc(S(=O)(=O)N2CCCC2)ccc1Cl	3	0	104*	8	22	77*	58*
O=C(c1ccco1)N(Cc1cc2ccccc2[nH]c1=O)CC1CCCO1 (stereo not given)	2	3	2	-17	2	/	/
CC(=O)c1ccc(NCCCN2CCC(C(O)(c3ccccc3)c3ccccc3)CC2)cc1	/	/	/	/	8	/	/
COc1ccc(CC(=O)Nc2ccc3c(C(F)(F)F)cc(=O)oc3c2)cc1OC	6	19	0	99	-15	/	/
Cc1cccn2c(=O)c3cc(C(=O)N4CCN(Cc5ccccc5)CC4)sc3nc12	-3	13	57*	-2	-56	-2	-3
CCOc1ccc2[nH]c(=O)c(=O)[nH]c2c1	5	35*	3	-2	5	/	/
Cc1nn(-c2ccccn2)c2nc(-c3cccs3)cc(C(=O)N3CCOCC3)c12	3	31*	105*	-3	-175	59*	59*
Cc1cc(=O)oc2cc(OCC(=O)N3c4ccccc4NC(=O)C3(C)C)ccc12	4	15	34*	0	-26	107*	87*
CN(C)c1ccc(/C=N/N=C(N)N)cc1[N+](=O)[O-]	5	30	80*	2	9	198*	132*
COc1ccc2oc(C(=O)OCC(=O)Nc3ccccc3)c(C)c2c1	3	5	33*	-6	-19	+	168*
Nc1c(C(=O)NCCN2CCOCC2)c2nc3ccccc3nc2n1CCc1ccccc1	-6	9	94*	71	-93	46*	34*
O=c1c(-c2ccc(Cl)cc2)coc2c(CN3CCCCC3)c(O)ccc12	5	12	27*	-7	-29	2	0
CC(=O)CC[C@H]1CC[C@]2(CCCN(C(=O)C3CCCCC3)C2)O1	/	/	/	/	-3	/	/
CCc1cc(=O)oc2cc(OCc3nn[nH]n3)ccc12	9	8	31*	-1	/	+	+
SMILES	MazEF act	GDH-TPI counter-1	Mtb FBA inh	Mtb betalactam	CCHFV vOTU inh	Mtb FBA confirm	GDH-TPI counter-2
COc1ccc(-c2cc3nc(-c4ccccc4)cc(N4CCN(C(=O)c5ccoc5)CC4)n3n2)cc1	-3	12	56*	/	-46	48*	36*
O=C(O)c1ccc(Nc2c3ccccc3nc3ccccc23)cc1	-3	-1	98*	10	-179	+	+
CCN(C(=O)COC(=O)CNC(=O)c1ccc(C)s1)c1ccccc1	6	-6	0	2	16	/	/
Cc1ccc(-c2cnc3cccnn23)cc1F	/	3	60*	/	-71	-5	-5
Cc1cccc(OC(C)C(=O)NC2CCS(=O)(=O)C2)c1C (stereo not given)	0	-1	88*	6	/	119*	83*
O=C(O)c1ccc(C=Nn2c(-c3ccc(F)cc3)n[nH]c2=S)cc1	/	/	/	/	3	/	/
Nn1c(COc2ccccc2F)nnc1SCC(=O)NC1CCS(=O)(=O)C1 (stereo not given)	-3	1	-2	-12	5	/	/
O=C(NCc1ccccc1)N(Cc1cc2cc3c(cc2[nH]c1=O)OCCO3)CC1CCCO1 (stereo not given)	3	12	28*	/	-23	54*	52*
COC(=O)C[C@H]1CC[C@@H]2[C@@H](COc3ccc(NC(=O)Nc4cccc(C)c4)cc3C(=O)N2C)O1	/	/	/	/	-5	/	/
C=CCN1[C@H](CC(C)C)COc2cccc(N3CCSCC3)c2S1(=O)=O	/	/	/	/	2	/	/
O=C(c1ccccc1Cl)N1CCC(Oc2cccnc2)CC1	/	/	/	/	-2	/	/
CCS(=O)(=O)Nc1ccc2c(c1)C(=O)N(C)[C@@H]1CC[C@H](CC(=O)N[C@@H]3CCN(Cc4ccccc4)C3)O[C@H]1CO2	/	/	/	/	14	/	/
COc1cc(OC)cc(-c2c(-c3cccs3)c3cc(-c4cccc5[nH]ccc45)ccc3n2C)c1	-16	21	47*	7	0	112*	79*
O=C(CN1CCc2onc(-c3ccc(-n4cc(COc5ccc([N+](=O)[O-])cc5)nn4)cc3)c2C1=O)N1CCOCC1	/	/	/	/	-3	/	/
O=C(COC(=O)c1ccccc1NCCO)Nc1cc(C(F)(F)F)ccc1N1CCOCC1	0	4	70*	3	-63	3	-5
S=c1[nH]c(-c2ccccc2)cn1/N=C/c1cccnc1	4	18	34*	-6	-11	94*	85*
CC(C)CNC(=O)c1cc2nc(C3CC3)cc(C(F)(F)F)n2n1	2	13	79*	4	0	62*	61*
CC(C)[C@H](NC(=O)[C@H](C)NC(=O)OC(C)(C)C)C(=O)N1CCC2CCN(Cc3ccccc3)CC21 (stereo not given in full)	/	/	/	/	8	/	/
O=C(COc1ccc2ccc(=O)oc2c1)NC1CCCC1	-6	11	18	5	-5	/	/
COC(=O)[C@]12C[C@H](CC(=O)NCCC(C)C)C(=O)N(CCc3ccc(OC)c(OC)c3)C1=C[C@H](C(C)C)O[C@@H]2C1CC1	/	/	/	/	18	/	/
